Shown are actives, neighbours in structure and some others; about 28% of the full set was active somewhere.
CYP2C19 act: human CYP2C19 activators, primary screen, biochemical, luminescence | recombinant CYP2C19, luciferin-H EGE luminescence; hits give high values; 0 = fully inhibited enzyme, 1 = untreated enzyme | activation factor at 5 µM | 96,000 tested, under 10 active | AID 1025, 2008;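 active = activation factor of at least 2 at 5 µM in the primary screen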
CYP2C9 activ: human CYP2C9 activators, primary screen, biochemical, luminescence | Cytochrome P450 2C9 (Homo sapiens), P11712 | recombinant CYP2C9, luciferin-H conversion; hits give high values; factor 1 = untreated enzyme, 0 = blocked | activation factor at 5 µM | 96,000 compounds, 1.4% hits | AID 1024, 2008;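 active = activation factor of 2 or more for CYP2C9 at a 5 µM dose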
Target sequence (P11712 whole entry, looked up): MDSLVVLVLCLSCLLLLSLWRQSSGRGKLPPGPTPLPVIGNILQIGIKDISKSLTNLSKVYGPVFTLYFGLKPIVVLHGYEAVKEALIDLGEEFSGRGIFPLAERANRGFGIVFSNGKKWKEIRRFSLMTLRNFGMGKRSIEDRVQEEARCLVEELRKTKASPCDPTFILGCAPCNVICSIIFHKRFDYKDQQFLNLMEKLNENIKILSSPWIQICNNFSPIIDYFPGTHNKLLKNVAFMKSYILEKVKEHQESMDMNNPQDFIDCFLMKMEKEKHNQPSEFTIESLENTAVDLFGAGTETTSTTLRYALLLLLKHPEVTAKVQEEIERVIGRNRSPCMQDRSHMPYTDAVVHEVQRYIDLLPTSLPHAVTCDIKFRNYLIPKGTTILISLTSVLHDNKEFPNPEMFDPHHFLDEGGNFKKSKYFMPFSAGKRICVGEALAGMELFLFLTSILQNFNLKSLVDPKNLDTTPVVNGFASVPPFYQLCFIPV
CYP2C19 inh: blockers of cytochrome P450 2C19 activity – biochemical, luminescence, ADME assay, primary screen; P33261; CYP2C19 Supersomes, luciferin-H EGE luminescence, 30 min; inhibition, % at 5 µM; 96,000 compounds, 21% hits; AID 778, 2007;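 active = CYP2C19 inhibition above a set limit at 5 µM in the primary screen, cut at about 50% in these data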
CYP2C9 inh: blockers of cytochrome P450 2C9 activity – biochemical, luminescence, ADME assay, primary screen; inhibition, % at 5 µM; P11712; CYP2C9 Supersomes, luciferin-H conversion; 96,000 compounds, 20% hits;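 active = blocking of liver enzyme CYP2C9 beyond about 50% at 5 µM, limit read from the data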
Pyk2 oligo antag: antagonists of Pyk2 self-association, primary screen, Q293 cells, FERM NanoBiT luminescence, HTS; z-score (the deposit names both 25 µM and 10 µM); 99,000 compounds, 0.83% hits; hits give low values; AID 1347419, 2020; Protein-tyrosine kinase 2-beta (Homo sapiens), Q14289;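 active = Z-score of -3 or lower, scaled per plate to the spread of control and sample wells; inactive = z-score above -3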;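 note: negative z-score means lost luminescence so less FERM oligomerization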
Of the large screens only hits and unclear results are named; the others gave an inactive call.

O=C(Nc1cc(Cl)ccc1Oc1ccccc1)c1cnccn1	none
CC(=O)N1CCN(c2nnnn2-c2ccccc2)CC1	none
CCC(=O)Nc1cccc(C(=O)/C=C/c2cc(Br)ccc2OC)c1	CYP2C19 inh 62
COc1ccc2c(=O)cc(C(F)(F)C(F)(F)F)oc2c1	none
CCN(C(=O)c1coc(=O)c2ccccc12)c1cc(OC)ccc1OC	CYP2C9 inh 64
C=C(C)CSC1=C(C#N)C(c2ccsc2)CC(=O)N1 (stereo unspecified)	none
Cc1ccc2[nH]cc(CCNC(=O)Nc3ccccc3)c2c1	CYP2C19 inh 97.1, CYP2C9 inh 53.5
CCOc1cc(S(=O)(=O)NCCc2ccc(OC)c(OC)c2)c(OCC)cc1-n1cnnn1	CYP2C9 inh 75.8
O=C(COc1cccc(OC(F)F)c1)Nc1ccc(SC(F)F)cc1	CYP2C19 inh 81.3
CCN(CC)c1ccc(-c2nn3c(-c4ccccc4OC)nnc3s2)cc1	Pyk2 oligo antag -4
CC(C)n1cc(-c2ccc(Cl)cc2)cc(C#N)c1=O	none
CN(Cc1ccccc1)S(=O)(=O)c1ccc(S(=O)(=O)N(Cc2ccc(F)cc2)C2CCCC2)cc1	CYP2C9 inh 58
CCc1nc2cc(CC(=O)O)ccc2o1	none
COc1ccc(-c2cc(-c3ccccc3)c(C#N)c(S(C)=O)n2)cc1 (stereo unspecified)	CYP2C9 inh 68
Cc1cc(C)nc(NC(=O)CCC2CCCC2)c1	none (no result: CYP2C19 act, CYP2C9 activ, CYP2C19 inh, CYP2C9 inh)
c1ccc(-n2nnnc2SCc2ccccn2)cc1	CYP2C19 inh 87.6
Cc1ccc(-c2c(C#N)c(N)nc3c2CCCC3)s1	none
Cc1cc(C(=O)Nc2c(C)n(C)n(-c3ccccc3)c2=O)c2ccccc2n1	none
CC(=O)N(C)c1ccc(OCC(O)CN(Cc2ccco2)S(=O)(=O)c2ccc(C)cc2)cc1 (stereo unspecified)	CYP2C9 inh 80.1
Cn1cc(SCC(=O)Nc2ccc3c(c2)OCO3)c2ccccc21	CYP2C19 inh 100, CYP2C9 inh 65 (no result: Pyk2 oligo antag)
COC(=O)Nc1nc2c(C)cccc2s1	none
COc1cc(CNC2CCCC2)cc(Cl)c1OCc1ccccc1F	CYP2C19 inh 96
Cc1ccnc(Nc2nc3ccccc3o2)n1	none (no result: Pyk2 oligo antag)
Cc1ccc(S(=O)(=O)Cc2ccc(C(=O)N3CCN(c4ccc(F)cc4)CC3)o2)cc1	CYP2C9 inh 73.5 (no result: Pyk2 oligo antag)
CCn1c(=O)cc(OCC(=O)Nc2ccc(C)cn2)c2ccccc21	none
COC1=Cc2c(ccc3ccc(=O)oc23)OC1(C)C	none
CC(C)(C)N=C1NC(=NC(C)(C)C)c2ccccc21	none
COc1ccc(OC)c(NC(=O)CNC(=O)c2cccs2)c1	CYP2C19 inh 54
COC(=O)c1sc2ncn(-n3c(C)ccc3C)c(=O)c2c1C	none
O=C1N=C(N2CCN(c3cccc4ccccc34)CC2)S/C1=C/c1cccs1	CYP2C19 inh 54.2
CC(C)c1ccc2oc(=O)cc(CN3CCN(c4ccc(F)cc4)CC3)c2c1	none
CCc1nnc(NC(=O)CSc2nnc(Cc3ccc(OC)cc3)o2)s1	CYP2C9 inh 52.8
CCOC(=O)COc1ccc(S(=O)(=O)NCC2CCCO2)cc1 (stereo unspecified)	none (no result: CYP2C19 act, CYP2C9 activ, CYP2C19 inh, CYP2C9 inh)
Cc1c(Br)cc(C(=O)NCc2ccco2)c(C)c1C	CYP2C9 activ 2.7, CYP2C19 inh 77
C=CCNC(=O)NC(=O)COC(=O)/C(C#N)=C/c1cc(C)n(CCC(C)C)c1C	none
Cc1ccc(C(=O)CSc2ccccn2)cc1	CYP2C19 inh 82
O=c1c2ccsc2ncn1Cc1ccc(Cl)cc1	CYP2C19 inh 61, CYP2C9 inh 54
CN1CCc2c(c3ccccc3n2C)C1	none
O=c1[nH]c2ccccc2n1C1CCCCC1	none
O=C(NC(Cc1ccccc1)c1nc2ccccc2[nH]1)C1CC(=O)N(c2ccc3c(c2)OCCO3)C1 (stereo unspecified)	CYP2C19 inh 81.1
CCOC(=O)C(C(=O)OCC)C(C(=O)OCC)N1CCOCC1 (stereo unspecified)	CYP2C9 inh 52.9
COC(=O)c1ccc(CSc2nc3c(cnn3-c3ccc(Cl)cc3)c(=O)[nH]2)o1	CYP2C19 inh 90, CYP2C9 inh 76
CC(=O)Nc1ccc(S(=O)(=O)NCCSCc2ccc(Cl)cc2Cl)cc1	CYP2C19 inh 57, CYP2C9 inh 81
COC(=O)C1CCN(C(=O)c2sc3nc(-c4ccc(F)cc4)cn3c2C)CC1	CYP2C9 inh 62
CCCN(CCC)S(=O)(=O)c1ccc2c(c1)CCCN2C(C)=O	none
CCC(C)(C)n1nnnc1C(c1ccncc1)N1CCN(c2cccc(OC)c2)CC1 (stereo unspecified)	CYP2C19 inh 84, CYP2C9 inh 92
COc1cccc(NC(=O)c2nc3ncccn3n2)c1	CYP2C9 activ 2
CCSc1ccccc1C(=O)N1CCN(c2ccccc2F)CC1	CYP2C19 inh 54, CYP2C9 inh 58
CS(=O)(=O)Nc1ccc(N2CCCCC2)c(Cl)c1	none
Cn1cccc1CC(=O)N/N=C/c1cccc2ccccc12	none
CC1(C)Cc2c(sc3nc(-c4ccccc4Cl)n(N)c(=O)c23)CO1	none
CCN(CC(=O)NCCc1ccc(S(N)(=O)=O)cc1)Cc1nc2cc(OC)c(OC)cc2c(=O)[nH]1	none
COc1ccc(-n2nc(C(=O)NCC(=O)NCc3ccco3)c3ccccc3c2=O)c(OC)c1	CYP2C9 inh 72.5
O=C(CCCc1c[nH]c2ccccc12)N1CCOCC1	CYP2C19 inh 67
Cc1ccc(C(=O)Nc2ccc(Cl)cn2)cc1	none
O=C(CSc1ccccn1)c1ccc(F)cc1	none
O=C(NCc1ccco1)c1cc2n(n1)C(C(F)(F)F)CC(c1ccc(F)cc1)N2 (stereo unspecified)	none
CCOC(=O)N1CC=C2C(C#N)=C(N)C(C#N)(C#N)[C@H](c3cccs3)C2C1 (stereo partly specified)	none (no result: CYP2C19 act, CYP2C9 activ, CYP2C19 inh, CYP2C9 inh)
CCN(CC)S(=O)(=O)c1ccc(-n2cnnn2)c(C)c1	none
O=C(Nc1cc2c(cc1Cl)OCCCO2)c1ccccc1	none
CC(=O)c1cccc(S(=O)(=O)NCC(c2ccco2)N2CCCCC2)c1 (stereo unspecified)	CYP2C19 inh 75.3
COc1ccccc1/C=C/C=N/N1CCN(Cc2cccc3ccccc23)CC1	none
CCc1nc(N2CCOCC2)c(C#N)c2c1CCCC2	CYP2C19 inh 77.8
Cc1ccccc1C(=O)NC(NCc1ccco1)C(Cl)(Cl)Cl (stereo unspecified)	none
Cc1cc(C(=O)N2CCc3ccccc32)c2ccccc2n1	CYP2C19 inh 65.4
O=C(COc1ccc(S(=O)(=O)N2CCCCC2)cc1)NCc1cccnc1	CYP2C9 inh 60
